Laboratory results reported in PubChem BioAssay (NCI).
The panel holds about 79,000 compounds, 15% with a hit somewhere; the sample as a whole holds those more often. Calls of active or inactive are those of the source. Rule as the data show it: active = growth inhibition above about 70%; inactive = the rest. Where a SMILES comes first, the peptide text is derived from it. [ ]: non-standard residue; d: D form. Hiv = CC(C)[C@H](O)C(=O)O

What was measured:
[1] = NCI Yeast Anticancer Drug Screen. Data for the rad50 strain (AID 155);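 also: 0% = growth of vehicle-only cultures of the same strain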; conditions: S. cerevisiae rad50 strain growth inhibition; at 50.0 µM; stronger effect = higher value
How it was run: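 Vehicle-treated cultures provide the reference for the growth inhibition reported for compound-exposed, repair-deficient yeast.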

[2] = NCI Yeast Anticancer Drug Screen. Data for the mec2-1 strain (AID 157); conditions: S. cerevisiae mec2-1 strain, at 50.0 µM, stronger effect = higher value
How it was run: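 Vehicle-treated cultures served as reference for growth inhibition of compound-exposed mec2-1 yeast.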

[3] = NCI Yeast Anticancer Drug Screen. Data for the sgs1 mgt1 strain (AID 161);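 also: 0% = growth of cultures given vehicle only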; conditions: S. cerevisiae sgs1 mgt1 strain, at 50.0 µM, stronger effect = higher value
How it was run: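 Inhibition of yeast growth, normalised to vehicle-treated controls, is reported for a strain bearing genetic alterations in DNA damage repair.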

[4] = NCI Yeast Anticancer Drug Screen. Data for the cln2 rad14 strain (AID 165);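 also: 0% = growth equal to vehicle treated cultures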; conditions: S. cerevisiae cln2 rad14 strain, at 50.0 µM, stronger effect = higher value
How it was run: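 Each compound was tested on cln2 rad14 yeast. Inhibition of growth was calculated against vehicle-exposed controls.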

[5] = NCI Yeast Anticancer Drug Screen. Data for the bub3 strain (AID 167); conditions: S. cerevisiae bub3 mutant strain, at 50.0 µM, stronger effect = higher value
How it was run: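 Mutant yeast screening strain plus compound; vehicle-treated cultures serve as the 0% inhibition reference.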

[6] = NCI Yeast Anticancer Drug Screen. Data for the mlh1 rad18 strain (AID 175); conditions: S. cerevisiae mlh1 rad18 strain growth inhibition; at 50.0 µM; stronger effect = higher value
How it was run: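 Vehicle-treated cultures served as the reference for growth inhibition in a yeast strain carrying DNA damage repair alterations exposed to each compound.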

Measured: growth inhibition

CCOC(=O)c1c(C)c2c(n1C)CC/C(=C\N1CCOCC1)C2=O
inactive: [1] 11.3% | [2] 13.1% | [3] 13.6% | [4] -13.8% | [5] 14.5% | [6] 15.2%

CCCCc1ccc(Nc2nc(OC)c3ncn(C4CC(O)C(CO)O4)c3n2)cc1 (stereo unspecified)
active: [1] 88.1% | [2] 90.2% | [6] 86.8%
inactive: [3] 67.2% | [4] 57.8% | [5] 69.5%

CCc1ccc(NC(=S)NC(=O)c2ccccc2OC)cc1
inactive: [1] 10.6% | [2] 7.05% | [3] 9.3% | [4] 21.1% | [5] 20.4% | [6] 3.95%

O=C(OC1COC(OCc2ccccc2)C(OC(=O)c2ccccc2)C1OC(=O)c1ccccc1)c1ccccc1 (stereo unspecified)
inactive: [1] 8% | [2] -24.4% | [3] 3.1% | [4] -30.3% | [5] 0.4% | [6] 2.75%

CCN(CC)CCOCC(=O)Nc1ccccc1C
inactive: [1] -17.3% | [2] 4.8% | [3] 4.95% | [4] -37.5% | [5] 22.8% | [6] 26.6%

CC(=S)N=Cc1c(N)[nH]n(-c2ccccc2)c1=O
inactive: [1] -40.5% | [2] -12.8% | [3] -24.6% | [4] -0.3% | [5] -20.1% | [6] -24.5%

NCCNCCCNC(=O)c1cc(-c2ccccc2)nc2ccccc12
inactive: [1] -18.8% | [2] -6.35% | [3] -1.7% | [4] -11.9% | [5] 14.9% | [6] -3.95%

O=[N+]([O-])c1ccc(-c2ccc(-c3ccccc3)cc2)cc1
inactive: [1] -1.8% | [2] -12.7% | [3] 5.35% | [4] -15.4% | [5] -10.7% | [6] -3.6%

NC(Cc1ccccc1)C(=O)NCC(=O)NC(Cc1ccccc1)C(=O)NCC(=O)O (stereo unspecified) (H-FGFG-OH; configuration not given here)
inactive: [1] -4.35% | [2] -4.15% | [3] -7.95% | [4] -36.4% | [5] -4.7% | [6] 4.2%

CC(C)[C@@H]1OC(=O)[C@@H](C)NC(=O)[C@@H]2CCCN2C1=O (cyclo([Hiv]-Pro-[dA]))
inactive: [1] -38.2% | [2] -6.75% | [3] -15.1% | [4] 5.95% | [5] -22.6% | [6] -16.4%

O=C1C2=C(c3ccccc31)C(c1ccccc1Cl)N1C(=O)CSC1=N2 (stereo unspecified)
inactive: [1] 67.9% | [2] 50.2% | [3] 53.5% | [4] 48.6% | [5] 53.8% | [6] 60%

CCC(/C=C/C(C)C1CCC2C3CC=C4CC(OC(=O)Nc5ccccc5)CCC4(C)C3CCC12C)C(C)C (stereo unspecified)
inactive: [1] -6.65% | [2] 2.1% | [3] -4.9% | [5] 5.55% | [6] 57.5%
active: [4] 77.2%

O=C1NC(=O)C(c2ccccc2)(C2CCOCC2)N1 (stereo unspecified)
inactive: [1] 11.1% | [2] 3.05% | [3] -2.65% | [4] -54.9% | [5] -9.65% | [6] 28.4%

CCC1(c2ccccc2)SC(N)=NC1=O (stereo unspecified)
inactive: [1] 2.15% | [2] 2.75% | [3] -12.8% | [4] -8.45% | [5] 1.05% | [6] -0.6%

O=C1c2ccccc2C(=O)N1CNc1cccc(NCN2C(=O)c3ccccc3C2=O)n1
inactive: [1] -35.8% | [2] -22.1% | [3] -23.1% | [4] 13.4% | [5] -6.5% | [6] -34.8%

Cc1ccccc1N=CC(C=O)[N+](=O)[O-] (stereo unspecified)
inactive: [1] -1.65% | [2] -9.8% | [3] 0.95% | [4] 4.1% | [5] -4.7% | [6] -5.65%

S=C1N=C(Cl)/C(=C\c2ccccc2)N1
inactive: [1] -4.65% | [2] -23.9% | [3] 3.45% | [4] 24.1% | [5] 11.5% | [6] -14.4%

COc1cc2c(cc1C/C=C/c1cc(OC)c(OC)c(OC)c1)OCO2
inactive: [1] -1.95% | [2] -3.1% | [3] 22.8% | [4] -1.65% | [5] 8.55% | [6] 12.2%

Cn1c(=O)c2c(ncn2CN2CCN(Cn3cnc4c3c(=O)n(C)c(=O)n4C)CC2)n(C)c1=O
inactive: [1] 2.75% | [2] 28.2% | [3] -7.45% | [4] 16.1% | [5] -63.9% | [6] -30%

CN1CCN(CCN2C(=O)c3ccccc3C2=O)CC1
inactive: [1] -12.3% | [2] 2.65% | [3] -10.5% | [4] -15% | [5] -10.8% | [6] -43.8%

CCc1ccccc1NC(=O)CC1NC(=O)CS1 (stereo unspecified)
inactive: [1] -8.95% | [2] -9.3% | [3] 4.4% | [4] 9.9% | [5] -30.4% | [6] -21.4%
